A selection: hits, their analogues and other compounds. The true share with any hit is near 18%.
TGFb SMAD3 inh: TGF-b pathway inhibition; HepG2 CAGA-GFP TGF-b/SMAD3 reporter, GFP fluorescence, 18 h; TGF-beta stimulated, 500 pg/mL final; Potency, µM (highest dose often 46.1 µM), inactives show top-dose activity, negative = inhibition, usual class: inhibitors; 410,000 tested, 1.2% active; also: potency is read from the fitted curve at half-maximal effect; % is scaled to controls: 0 for no effect and ±100 for the full control effect; nearly all actives have a fitted effect of over 65% in size
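Read-out: total well GFP (ex488/em500-530) summed from mean per-cell fluorescence. Cells: HEPG2 CAGA-GFP, 1% FBS DMEM, 18 h at 37 degrees C with 500 pg/mL final TGF-beta. Unstimulated wells served as the full-inhibition control; stimulated DMSO wells = 0%.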
TDP1 cell noCPT: qHTS for Inhibitors of human tyrosyl-DNA phosphodiesterase 1 (TDP1): qHTS in cells in absence of CPT. DT40 Tdp1-/- hTDP1 cells, no CPT, ATP luminescence, 48 h. Potency, µM (doses to about 46.2 µM), inactives show at the highest dose activity change, negative = growth inhibition, usual class: inhibitors. 420,000 tested, 15% active. AID 686978, 2013; also: potency is read from the fitted curve at half-maximal effect; % is scaled to controls: 0 for no effect and ±100 for the full control effect; nearly all actives have a fitted effect of over 55% in size
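Luminescent ATP content (CellTiter-Glo) served as the growth readout. Knockout chicken DT40 cells expressing human TDP1 were exposed to compounds without camptothecin for a minimum 48 hr at 37 °C.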
IL1B secr inh: inflammasome signaling inhibition, IL-1 beta readout; THP-1 LPS/ATP IL-1B secretion, AlphaLISA, 16 h; active compounds read low; activity change, % at 57.5 µM; 360,000 tested, 4.7% active; AID 743279; in the data active = activity change below about -50%; inconclusive = mostly about -30% to -49%; also: % is scaled to controls: 0 for no effect and ±100 for the full control effect
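Secreted IL-1B measured by AlphaLISA bead assay after 16 h compound exposure of THP-1 cells; compounds (final up to 57.5 uM) added 1 h before LPS (250 ng/mL) and ATP (1.25 mM) stimulation; lower signal means less secretion.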
HepG2 tox: kills HepG2 cells in TGF-b inhibitor counter-screen | HepG2 CAGA-GFP viability, ATP luminescence, 18 h | AID 588856 | Potency, µM (highest dose often 46.1 µM), for the others: at the highest dose activity change, negative = cytotoxicity, actives largely listed as cytotoxic | 410,000 tested, 0.76% active; also: potency is read from the fitted curve at half-maximal effect
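HepG2 CAGA-GFP cells (1000/well, DMEM with 1% FBS) received compound, then TGF-beta at 500 pg/mL final, and were incubated 18 hours at 37 degrees C. Viability was read by CellTiter-Glo luminescence. Media-only wells were set as complete cell-killing and DMSO as no toxicity.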
DT40 TDP1 CPT: growth inhibition of DT40 Tdp1-/-;hTDP1 cells with camptothecin (screen for TDP1 inhibitors); 420,000 tested, 12% active; AID 686979; Potency, µM (top dose mostly 46.2 µM), without a hit: at the highest dose activity change, negative = growth inhibition, most hits filed as inhibitors; chicken DT40 Tdp1-/-;hTDP1 cells + 20 nM CPT, ATP luminescence, 48 h; also: potency is read from the fitted curve at half-maximal effect; % is scaled to controls: 0 for no effect and ±100 for the full control effect; nearly all actives have a fitted effect of over 55% in size
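Cell growth measured by CellTiter-Glo luminescence after a minimum 48 h, 37 C compound exposure with 20 nM CPT in Tdp1-knockout DT40 cells stably expressing hTDP1, seeded 400/well; qHTS titration format.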
TDP1 inh: inhibitors of human tyrosyl-DNA phosphodiesterase TDP1; Q9NUW8; recombinant TDP1, AlphaScreen DNA substrate cleavage; Potency, µM (titrated, usually from 130 µM), for the others: at the top dose activity change, negative = inhibition, hits mostly inhibitors; 350,000 tested, 0.28% active; AID 485290; also: potency is read from the fitted curve at half-maximal effect; % is scaled to controls: 0 for no effect and ±100 for the full control effect; nearly all actives have a fitted effect of over 40% in size
Target sequence (Q9NUW8 whole entry, looked up): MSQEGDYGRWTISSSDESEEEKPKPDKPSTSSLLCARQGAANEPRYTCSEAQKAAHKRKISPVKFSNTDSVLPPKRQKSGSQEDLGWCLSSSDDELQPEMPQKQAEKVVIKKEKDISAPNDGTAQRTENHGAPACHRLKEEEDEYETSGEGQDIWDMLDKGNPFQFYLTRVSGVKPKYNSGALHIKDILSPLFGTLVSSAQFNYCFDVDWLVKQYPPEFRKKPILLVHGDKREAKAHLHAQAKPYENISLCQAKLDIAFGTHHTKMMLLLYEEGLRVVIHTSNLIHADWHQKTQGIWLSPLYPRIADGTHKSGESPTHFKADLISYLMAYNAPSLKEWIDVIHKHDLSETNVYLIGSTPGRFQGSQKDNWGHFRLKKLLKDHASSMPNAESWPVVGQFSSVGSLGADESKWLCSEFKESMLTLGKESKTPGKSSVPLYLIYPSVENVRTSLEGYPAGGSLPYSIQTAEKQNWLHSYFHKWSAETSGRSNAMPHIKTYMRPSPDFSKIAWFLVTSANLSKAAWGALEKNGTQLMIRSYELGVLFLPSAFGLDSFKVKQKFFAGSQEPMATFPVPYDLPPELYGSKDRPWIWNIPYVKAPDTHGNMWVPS
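Compounds were preincubated with Tdp1 (1 nM final) for 15 min at room temperature before substrate (15 nM final) started a 5 min reaction; beads (10 ug/ml final) were then added for 10 min before AlphaScreen detection.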
An asterisk follows results filed as active; [ ] = another dose, or the depositor's remark. Unless noted, calls follow the shape of the dose curve; as a rule, active = well fitted curve in the direction sought with a large enough effect; inconclusive = small, poorly fitted or top-dose-only effect, or another doubt; inactive = no such curve, though single readings can be large; an effect the other way counts as inactive or inconclusive.

Screening C1CCC(OCCN2CCN(CCOC3CCCCC3)CC2)CC1 returned TGFb SMAD3 inh -1%, TDP1 cell noCPT -25%, IL1B secr inh 7, HepG2 tox -4%, DT40 TDP1 CPT -2% and TDP1 inh 0%.
Fc1ccc(C(c2nnnn2C2CCCC2)N2CCc3ccccc32)cc1 (stereo not given) was read as TGFb SMAD3 inh 3%, TDP1 cell noCPT 23µM*, IL1B secr inh -6, HepG2 tox -16%, DT40 TDP1 CPT inconclusive and TDP1 inh 3%.
Screening Cc1ccc(C(=O)N2CCN=C2SCc2ccc([N+](=O)[O-])cc2)cc1C returned TGFb SMAD3 inh -14%, TDP1 cell noCPT inconclusive, IL1B secr inh -85*, HepG2 tox -35%, DT40 TDP1 CPT inconclusive and TDP1 inh 6%.
Screening C#Cc1ccc2c(c1)COc1c3ccccc3nn1-2 returned TGFb SMAD3 inh inconclusive, TDP1 cell noCPT inconclusive, IL1B secr inh -7, HepG2 tox -32% and DT40 TDP1 CPT 10µM*.
COc1ccc(S(=O)(=O)n2cnc3cc(C)c(C)cc32)cc1C was read as TGFb SMAD3 inh -9%, TDP1 cell noCPT inconclusive, IL1B secr inh -53*, HepG2 tox -10%, DT40 TDP1 CPT 12µM* and TDP1 inh -1%.
`Cc1cccc2c1Sc1ccc(Cl)cc1CC2N1CCNCC1` (stereo not given) gave TGFb SMAD3 inh inconclusive, TDP1 cell noCPT 18µM*, IL1B secr inh -99*, HepG2 tox -156% and DT40 TDP1 CPT 16µM*.
For O=C(CCNc1ccccc1)c1cccc([N+](=O)[O-])c1 the results were TGFb SMAD3 inh -25%, TDP1 cell noCPT 16µM*, IL1B secr inh -5, HepG2 tox -1%, DT40 TDP1 CPT 18µM* and TDP1 inh 7%.
`CC(C)CCn1c(NCCc2ccccc2)nc2c1c(=O)n(C)c(=O)n2C` gave TGFb SMAD3 inh -14%, TDP1 cell noCPT 21µM*, IL1B secr inh -29, HepG2 tox -31% and DT40 TDP1 CPT 13µM*.
Screening COc1cccc(NC(=O)CSc2nnc3ccc(-c4ccncc4)nn23)c1 returned TGFb SMAD3 inh -3%, TDP1 cell noCPT inconclusive, IL1B secr inh 0, HepG2 tox -20% and DT40 TDP1 CPT -18%.
For N#C/C(=N\Nc1ccc(S(=O)(=O)N2CCCCCC2)cc1)C(N)=S the results were TGFb SMAD3 inh inconclusive, TDP1 cell noCPT inconclusive, IL1B secr inh -24, HepG2 tox -32%, DT40 TDP1 CPT inconclusive and TDP1 inh 5%.
Screening CCC(C)C(NC(=O)OC(C)(C)C)C(=O)NC1COC2CC(n3cc(C)c(=O)[nH]c3=O)OC12 (stereo not given) returned TGFb SMAD3 inh -7%, HepG2 tox -2% and TDP1 inh 6%.
`CCN1CCN(c2nc(-c3ccccc3)nc3ccccc23)CC1` gave TGFb SMAD3 inh -5%, TDP1 cell noCPT 29µM*, IL1B secr inh -65*, HepG2 tox -28%, DT40 TDP1 CPT inconclusive and TDP1 inh 0%.
`CC1CCCCN1CCCNC(=O)c1sc2ncccc2c1-n1cccc1` (stereo not given) gave TGFb SMAD3 inh 29%, TDP1 cell noCPT -23%, HepG2 tox 4%, DT40 TDP1 CPT -24% and TDP1 inh 7%.
`Oc1cccc(-c2nc3ccc4ccccc4c3c3c2CCC3)c1` gave TGFb SMAD3 inh inconclusive, TDP1 cell noCPT 21µM*, IL1B secr inh 0, HepG2 tox -98%, DT40 TDP1 CPT inconclusive and TDP1 inh -1%.
